Here are results for 40 compounds from PubChem BioAssay (NCI).

Compounds without any hit were thinned out: in the full panel of roughly 83,000, 20% have a hit.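 Interpretation: 100, growth as untreated; towards 0, rising growth inhibition; 0, no net growth; 0 to -100, cell death. Compounds scoring below 10 were considered active.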 A number with no mark means an inactive call. The source made the active and inactive calls.

The test concerns SK-OV-3 ovarian. Nature of the test: NCI-60 one-dose screen, 48 h (100 = growth as untreated, 0 = no growth, -100 = all killed). To be noted: 10 µM unless noted. Here is the method: Growth inhibition of the SK-OV-3 human tumor cell line is measured as a screen for anti-cancer activity. Cells are grown in 96 well plates and exposed to the test compound for 48 hours. Compounds are tested at a single concentration, which is 10^-5 M for most compounds. The reported endpoint is percent growth (GI% or GIPRCNT), where numbers from 0 - 100% represent growth inhibition, and numbers from -100% - 0 represent cell death. For example, a value of 40 represents 60% growth inhibition. A value of 0 means no net growth occurred over the course of the experiment. A value of -40 indicates 40% of cells at the beginning of the experiment died by the end of the experiment. A value of -100 means all cells are dead at the end of the experiment.
NCI-60 Human Tumor Cell Lines Screen was performed using the standard one-dose NCI protocol, which is described in more detail at https://dtp.cancer.gov/discovery_development/nci-60/default.htm.
Compounds with GIPRCNT values below 10 were considered active. Activity score was based on GIPRCNT using the following formula: […]
Score is 0 for GIPRCNT values of 100 or above, 50 for GIPRCNT values of 0, and 100 for GIPRCNT values of -100.
With `COc1cc(Br)c(OC)cc1Br`, the growth was 101%.
Consider `COc1ccc(-c2nc(-c3ccccc3)c(-c3ccccc3)n2C2CC2)cc1OC1CCCCC1`, for which the growth is 89.4%.
Consider `O=C(O)c1ccc(-n2cc(CNc3ccc(C(F)(F)F)cc3)c(-c3ccccc3)n2)cc1`, for which the growth was 103%.
In the case of `O=C(CNc1ccc(Cl)cc1)Nc1ccc(-c2nc3ccccc3s2)cc1`, the growth is 89.7%.
`COc1ccc(-c2nnc(COc3ccc(NC(=O)Nc4ccc(Cl)c(C(F)(F)F)c4)cc3F)o2)cc1`: the growth is 22.1%.
`CN1CCN(CCCOc2ccc3nc(Nc4ccc(C(F)(F)F)c(Cl)c4)ccc3c2)CC1`: the growth is 55.5%.
Regarding `CSc1ccccc1C#C/C=C\C#Cc1ccccc1N1CCCCC1=O`, the growth was 109%.
Regarding `Cc1cccc(-n2c(C)nc3ccc(NC(=O)NCCCl)cc3c2=O)c1`, the growth is 102%.
On to `COC(=O)C(CC(=O)c1ccc(-c2ccccc2)cc1)c1ccccc1` (stereo not given), for which the growth was 85.2%.
In the case of `COc1ccc(/C=C(\C#N)c2ccc([N+](=O)[O-])cc2)c2ccccc12`, the growth was 5.28% (active).
In the case of `C=C1C(=O)O[C@H]2[C@H]1CC/C(COC(=O)NCc1cc(OC)cc(OC)c1)=C\CC[C@@]1(C)O[C@@H]21` it was 81.7%; in that of `Cc1cc(C(=O)CSc2nc3ccccc3c(=O)[nH]2)c(C)n1C`, 108%.
As to `C/C(=N\NC(=O)CC#N)c1cc2cc(Cl)ccc2o1`, the growth was 98.8%.
In the case of `c1ccc(CCn2nnc3c(Nc4ccc(N5CCOCC5)cc4)ncnc32)cc1` it was 93.1%; in that of `CC(=O)Nc1nc(C(=O)N2N=C(C)/C(=C/c3ccccc3)C2=O)cs1`, 97.6%; in that of `CCCCCCC[C@@H](O)CC(=O)N[C@H](CCCCN)C(=O)N[C@H](Cc1c[nH]c2ccccc12)C(=O)NC(CCCCN)C(=O)N[C@H](CC(C)C)C(=O)N[C@H](Cc1ccccc1)C(=O)N[C@H](CCCCN)C(=O)N[C@H](CCCCN)C(=O)N[C@H](CC(C)C)C(=O)N1CCCC1C(=O)N[C@H](CCCCN)C(=O)N[C@H](Cc1ccccc1)C(=O)N[C@H](CC(C)C)C(=O)N[C@H](Cc1c[nH]cn1)C(=O)N[C@H](CC(C)C)C(=O)N[C@H](C)C(=O)N[C@H](CCCCN)C(=O)N[C@H](CCCCN)C(=O)N[C@H](Cc1ccccc1)C(=O)O` (stereo not given in full), -62.8% (active).
`Cc1nc2sccn2c1-c1csc(Nc2ccccc2Cl)n1`: the growth is 75.9%.
Consider `CN(C)c1ccc(/C=C\N=Nc2ccc(Br)cc2)cc1`, for which the growth was 92.8%.
As to `C#CCC1(c2ccc(F)c(F)c2)NS(=O)(=O)c2ccccc21` (stereo not given), the growth is 96.9%.
In the case of `COc1ccc(NC(=O)CSc2nc3ccccc3c(=O)n2Cc2cc(OC)c(OC)c(OC)c2)cc1`, the growth was 97%.
On to `CCCCCCCCCCC/C=C\C[C@H](O)C/C=C1/C(=O)C=C[C@@H]1C/C=C\CCCC(=O)OC`, for which the growth was 26.8%.
As to `CCOC(=O)CC/C(C)=N\Nc1ccc([N+](=O)[O-])cc1`, the growth was 57.8%.
With `CC1Cc2c(N(C)C)ncnc2N(C)c2ccc(Cl)cc21` (stereo not given), the growth is 46.3%.
Then `COc1cc(/C=C\c2cc(OC)c(OC)c(OC)c2)cc(N/C=C\C(=O)c2c[nH]c3ccccc23)c1OC`, with 90.1%.
Turning to `O=C(CCC(=O)OC1CCCC1)OC1CCCC1`, the growth was 110%.
In the case of `Cn1cc(C=O)c2ccccc21` it was 101%; in that of `CN(C)c1nc(N)c(N=O)c(N)n1`, 99.2%.
Regarding `COc1ccc(-c2cn[nH]c2-c2cc(OC)c3c(c2)OCCO3)cc1`, the growth was 15.9%.
For the compound `O=C(/C=C/CN1CCOCC1)Nc1cc2c(Nc3cccc(Cl)c3F)ncnc2cc1OCCOC(F)F`, the growth was 9.17% (active).
Turning to `Nc1nc(Cl)c2c(ncn2Cc2ccc(CCl)cc2)n1`, the growth is 103%.
Take `CC(C)(C)c1cn2cccc(C(=O)N3CCN(CC(=O)Nc4ccc(Cl)cc4C(=O)c4ccccc4Cl)CC3)c2n1`: the growth is 91.4%.
`Cc1nc(Nc2cccnc2)sc1C(=O)/C=C/c1ccc(F)cc1`: the growth is 71.6%.
`C=CCN=C1NC(=O)/C(=C/c2cc(C(C)(C)C)c(O)c(C(C)(C)C)c2)S1`: the growth is 74.8%.
`CCC1CCc2nc3sc(C(=O)Nc4ccccc4F)c(N)c3cc2C1` (stereo not given): the growth was 80.7%.
In the case of `O=C(c1c[nH]c2ccccc12)C(Sc1nc2ccccc2c(=O)[nH]1)c1ccccc1` (stereo not given), the growth was 104%.
`O=S=Nc1ccc([N+](=O)[O-])cc1`: the growth is 103%.
Take `COC(=O)CCCCN=Cc1c(O)c(O)c(C(C)C)c2cc(C)c(-c3c(C)cc4c(C(C)C)c(O)c(O)c(C=NCCCCC(=O)OC)c4c3O)c(O)c12`: the growth is 40.1%.
Regarding `COc1cc(Cn2c(SCC(=O)Nc3cc(OC)c(OC)c(OC)c3)nc3ccccc3c2=O)cc(OC)c1OC`, the growth was 51.2%.
In the case of `O=C(O)Cc1ccc2c(c1)Cc1cccnc1O2`, the growth is 103%.
`Clc1ccc2c(c1)NC1(CCSc3ccccc31)n1nccc1-2` (stereo not given): the growth is 111%.
